# High-throughput results (PubChem)
# A selection: hits, their analogues and other compounds. The true share with any hit is near 5.8%.
# ALOX12 inh: blocks human arachidonate 12S-lipoxygenase; Potency, µM (highest dose often 108 µM), without a hit: at the top dose activity change, negative = inhibition, hits mostly inhibitors; purified 12hLO, xylenol orange hydroperoxide absorbance; AID 1671190; hit rate 1.1% among 580,000; also: % is scaled to controls: 0 for no effect and ±100 for the full control effect
# Target sequence (P18054 whole entry, looked up): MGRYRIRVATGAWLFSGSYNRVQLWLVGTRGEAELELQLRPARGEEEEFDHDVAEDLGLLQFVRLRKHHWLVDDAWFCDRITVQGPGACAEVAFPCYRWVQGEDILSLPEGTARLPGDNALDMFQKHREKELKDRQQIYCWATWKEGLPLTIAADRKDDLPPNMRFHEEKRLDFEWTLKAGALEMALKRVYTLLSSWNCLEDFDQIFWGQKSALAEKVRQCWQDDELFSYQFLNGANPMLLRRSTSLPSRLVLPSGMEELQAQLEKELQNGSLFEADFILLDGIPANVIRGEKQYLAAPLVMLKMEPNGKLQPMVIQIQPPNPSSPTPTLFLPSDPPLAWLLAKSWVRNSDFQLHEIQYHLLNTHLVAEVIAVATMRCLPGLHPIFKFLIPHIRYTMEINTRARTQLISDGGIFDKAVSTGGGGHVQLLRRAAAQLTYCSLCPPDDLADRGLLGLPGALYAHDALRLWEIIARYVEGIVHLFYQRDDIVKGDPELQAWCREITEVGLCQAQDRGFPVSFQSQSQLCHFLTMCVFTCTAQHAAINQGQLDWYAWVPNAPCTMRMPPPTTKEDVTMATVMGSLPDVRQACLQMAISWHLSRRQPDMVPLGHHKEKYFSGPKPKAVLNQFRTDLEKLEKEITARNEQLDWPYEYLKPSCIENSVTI
#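 Purified human 12hLO (150 nM final) in 25 mM Hepes, 0.01% Triton X-100, pH 7.0 was preincubated 15 min at room temperature with compound. Then 40 uM arachidonic acid was added, 30 min. Hydroperoxide was read by Fe-XO absorbance ratio 573/405 nm.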
# MCF10A rerep: inducers of DNA re-replication in MCF 10A breast cells | Potency, µM (series often up to 46.1 µM), for the others: top-dose activity, positive = re-replication, actives largely listed as activators | hit rate 2.9% among 350,000 | AID 624296 | MCF 10A DNA re-replication, Hoechst nuclear intensity, 48 h; also: % of control where 0% means no effect; nearly all actives have a fitted effect of over 50% in size
# KB-V1 cytotox: KB-V1 MDR subline cytotoxicity. hit rate 3.4% among 400,000. AID 1347076. KB-V1 MDR cells viability, CellTiter-Glo, 72 h. Potency, µM (doses to about 46.1 µM), actives largely listed as cytotoxic; also: % is scaled to controls: 0 for no effect and ±100 for the full control effect; nearly all actives have a fitted effect of over 60% in size
#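 Following 72 h at 37 degrees C with compound, KB-V1 cell viability was read by CellTiter-Glo luminescence, medium being phenol-red-free DMEM plus 10% FBS; concentration-response parameters came from normalized, curve-fitted qHTS data.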
# SW480 rerep: induces DNA re-replication in SW480 colon adenocarcinoma cells | SW480 DNA re-replication, Hoechst DNA content imaging, 48 h | Potency, µM (top dose mostly 46.1 µM), for inactives: at the highest dose re-replication activation, actives largely listed as activators | hit rate 1.8% among 340,000 | AID 624297; also: % of control where 0% means no effect; nearly all actives have a fitted effect of over 55% in size
#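 SW480 cells exposed to compounds for 48 hr at 37 C, 5% CO2, then Hoechst-stained 40 min. Nuclear DNA content imaged by fluorescence scanning (405 nm excitation, 500-530 nm emission); re-replication scored as increased high-intensity nuclei.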
# KB-3-1 tox: KB-3-1 parental cell cytotoxicity. Potency, µM (doses to about 46.1 µM), usual class: cytotoxic. KB-3-1 viability, CellTiter-Glo ATP luminescence, 72 h. hit rate 1.4% among 400,000; also: % is scaled to controls: 0 for no effect and ±100 for the full control effect; nearly all actives have a fitted effect of over 60% in size
#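 Multi-concentration cytotoxicity screen in KB-3-1 cells grown in DMEM lacking phenol red with 10% FBS. After 72 h at 37 °C with compound, ATP-dependent luminescence was recorded.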
# PINK1 expr mod: changes PINK1 expression; AID 624263; Potency, µM (titrated, usually from 76.6 µM), for the others: top-dose activation (PINK1 increase), most hits filed as activators; PINK1 immunofluorescence, high-content cytometry, 24 h; hit rate 0.2% among 410,000; active = well fitted activation curve with a large enough effect; inconclusive = small, poorly fitted or top-dose-only effect; cell line not stated here; also: % of control where 0% means no effect; nearly all actives have a fitted effect of over 65% in size
#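 Stable cell line, 250 cells/well, 12 h attachment; compounds pinned at 5 concentrations, 24 h; CCCP control. Fixed with nuclear dye, primary antibodies 12 h at 10 degrees C, secondary plus cell stain; laser-scanning cytometer read.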
# Starred values were filed as active, the others as inactive; i = inactive; ? = inconclusive; . = not tested or not shown; [ ] = another dose, or the depositor's remark. Unless noted, calls follow the shape of the dose curve; as a rule, active = well fitted curve in the direction sought with a large enough effect; inconclusive = small, poorly fitted or top-dose-only effect, or another doubt; inactive = no such curve, though single readings can be large; an effect the other way counts as inactive or inconclusive. Potency is read from the fitted curve at half-maximal effect.
SMILES,ALOX12 inh,MCF10A rerep,KB-V1 cytotox,SW480 rerep,KB-3-1 tox,PINK1 expr mod
O=c1[nH]c(=S)[nH]cc1Oc1ccc(Br)cc1Br,11µM*,4%,?,3%,i,-1%
COc1ccc(/C=N\NC(=O)c2c(C)nc3ccc(Br)cn23)cc1,-3%,?,?,2.3µM*,?,6%
COc1ccc(NC(=O)C(NC(=O)Cc2cccs2)c2ccc(C)cc2)cc1 (stereo unspecified),?,?,i,-2%,i,20%
O=c1n2c(c(O)n1C1CCCCC1)C(c1ccccc1)=Nc1ccccc1C2,-10%,.,16µM*,.,i,6%
COc1ccc(C)cc1NC(=O)c1cc(S(=O)(=O)N2CCc3ccccc32)cn1C,75%,.,.,.,.,.
O=C(Cc1ccc2c(c1)CCCC2)NNC(=O)c1ccncc1,29%,.,.,.,.,.
COc1ccc(-c2cn(-c3ccccc3)c(=S)[nH]2)cc1OC,?,2%,i,-5%,3.3µM*,-1%
O=C1NC(=O)C(=Cc2ccc(Cl)cc2Cl)S1,40µM*,?,i,-10%,?,?
c1csc(-c2nn3c(C4COc5ccccc5O4)nnc3s2)c1 (stereo unspecified),.,?,?,3.7µM*,i,3%[38.3 µM]
CCOC(=O)C1(CCc2ccccc2)CCN(C(=O)c2cccc(C)n2)CC1,-13%,1%,i,10%,i,0%
COC(=O)C1CC23C=CCN4CCC5(c6ccccc6NC15C2C)C43 (stereo unspecified),?,?,?,0.92µM*,1µM*,13%
C=C1C(=O)OC2C1CC/C(C)=C/CCC1(C)OC21 (stereo unspecified),.,.,.,.,.,6%
COCCN1CCCCCC(O)c2cc(C(=O)NCc3ccc(N4CCC(C)CC4)cc3)ccc21 (stereo unspecified),11%,.,.,.,.,.
COc1cccc(S(=O)(=O)N(C)C[C@H]2Oc3cc(Br)ccc3S(=O)(=O)N([C@@H](C)CO)C[C@H]2C)c1,2%,.,9.2µM*,.,i,-2%
COc1ccc(CNCCC(c2ccccc2)c2ccc3c(c2)OCO3)cc1 (stereo unspecified),?,18µM*,?,?,?,?
O=C(NNC(=O)C1CCCCC1)c1cc(F)cc(F)c1,13%,.,.,.,.,.
CCOC(=O)C1=CN(Cc2ccc(OC)cc2)C=C(C(=O)OCC)C1c1cccs1,-18%,18µM*,?,?,i,2%
CC1CCCCN1S(=O)(=O)c1ccc2nc(N3CCCCCC3)ccc2c1 (stereo unspecified),13µM*,.,.,.,.,.
C/C(=N\NC(=O)C1(C)CC1(Br)Br)c1ccc([N+](=O)[O-])cc1 (stereo unspecified),-10%,2%,i,-11%,i,1%
CCN(CC)c1ccc(/C=N/N=C(N)N)c(O)c1,-6%,4.1µM*,?,16µM*,?,4%
C=CCNc1nc2c(c(=O)n(C)c(=O)n2C)n1CCCCCC,-7%,15%,1.5µM*,1%,1.5µM*,-1%
Cc1[nH]c2c(C(=O)NC3CCS(=O)(=O)C3)cccc2c1C (stereo unspecified),-2%,.,.,.,.,.
O=C(/C(=C/c1ccccc1Cl)c1ccccc1)N1CCOCC1,12%,15%,23µM*,0%,i,2%
COc1cc(-n2ccc3c(nnc4c(-c5cccc(Cl)c5)c(C)nn43)c2=O)cc(OC)c1OC,1%,.,.,.,.,.
CCN1C(=O)C(=Cc2cccc(OC)c2Oc2ccc([N+](=O)[O-])cc2[N+](=O)[O-])SC1=S,-24%,?,?,4.6µM*,23µM*,-1%
O=C(CCc1ccc(S(=O)(=O)NCc2ccccc2)cc1)NCc1ccco1,-8%,-5%,21µM*,-192%,i,1%
N#Cc1cccnc1NCCNC(=O)Nc1ccccn1,3%,.,.,.,.,.
COc1ccc(C(C)(O)c2nc(-c3cncnc3)cs2)cc1 (stereo unspecified),-11%,.,i,.,i,1%
CCCCN(C)C(=O)C1CCN(Cc2cccc(OCc3ccccc3)c2)CC1,5.6µM*,?,?,1%,i,9%
